ELG1 genotox = induces genotoxicity in HEK293T cells with luciferase-tagged ELG1. 330,000 tested, 1.3% active. HEK293T ELG1-luciferase reporter, luminescence, 16 h. Potency, µM (highest dose often 46 µM), actives largely listed as activators; further: nearly all actives have a fitted effect of over 60% in size
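Quantitative HTS format in 1536-well plates. HEK293T ELG1-luciferase reporter cells receive test compound and are incubated 16 hr at 37 °C, 5% CO2; ONE-Glo added, 30 min room temperature, then luminescence read.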
SMN2 splice enh = enhancers of SMN2 splice variant expression. HEK293 SMN2-luciferase splicing reporter, luminescence, 30-36 h. Potency, µM (titrated, usually from 46.1 µM), usual class: activators. 210,000 tested, 2.8% active. AID 1458; further: nearly all actives have a fitted effect of over 55% in size
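HEK293 cells carry an SMN2 minigene-luciferase reporter in which exon 7 inclusion puts luciferase in frame. Cells were seeded at 2000 cells/well, attached for 10-12 hours, then exposed to compounds for 30-36 hours at 37C before ONE-Glo luminescence.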
FLuc modulator = counter-screen for miR-21 project: firefly luciferase inhibitors or activators; P08659; purified FLuc, Km substrates, luminescence inhibition; Potency, µM (titrated, usually from 57.5 µM), usual class: inhibitors; 360,000 tested, 6.9% active; AID 588342; further: nearly all actives have a fitted effect of over 55% in size
Target sequence (P08659 whole entry, looked up): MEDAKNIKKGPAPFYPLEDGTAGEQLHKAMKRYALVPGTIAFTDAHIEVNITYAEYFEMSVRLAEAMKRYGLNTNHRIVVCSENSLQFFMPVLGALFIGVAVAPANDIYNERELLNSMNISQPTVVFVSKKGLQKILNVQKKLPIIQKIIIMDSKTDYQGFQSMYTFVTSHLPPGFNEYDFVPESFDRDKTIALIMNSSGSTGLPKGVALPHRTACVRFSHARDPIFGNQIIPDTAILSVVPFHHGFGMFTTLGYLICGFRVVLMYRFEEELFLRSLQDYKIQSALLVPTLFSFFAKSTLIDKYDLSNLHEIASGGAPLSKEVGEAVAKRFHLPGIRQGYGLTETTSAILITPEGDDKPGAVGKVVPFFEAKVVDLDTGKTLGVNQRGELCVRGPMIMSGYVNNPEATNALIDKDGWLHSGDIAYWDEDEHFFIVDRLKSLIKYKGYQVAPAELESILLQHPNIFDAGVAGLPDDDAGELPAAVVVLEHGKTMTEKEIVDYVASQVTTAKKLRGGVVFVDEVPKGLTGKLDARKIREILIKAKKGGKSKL
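Purified P. pyralis luciferase, 10 nM final, with Km-level 10 uM D-luciferin and 10 uM ATP in 50 mM Tris acetate pH 7.5, 10 mM Mg acetate, 0.01% Tween-20, 0.05% BSA; 6-point qHTS titration about 60 µM downward; luminescence read.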
Rab9 promoter act = activates the Rab9 promoter | Huh7 Rab9 promoter-luciferase reporter, luminescence, 24 h | Potency, µM (titrated, usually from 9.22 µM), actives largely listed as activators | 320,000 tested, 2.8% active; further: nearly all actives have a fitted effect of over 60% in size
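Huh7 reporter line, Rab9 promoter upstream of luciferase. Compound exposure 24 h at 37 °C in reduced-serum medium with 10% FBS. Read-out: luminescence.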
ELG1 DNA repair = blocks ELG1-dependent DNA repair in HEK293T cells | HEK293T ELG1-luciferase reporter, luminescence, 16 h; DNA damage induced by 5-fluorouridine | Potency, µM (top dose mostly 46.1 µM), hits mostly inhibitors | 330,000 tested, 2.3% active; further: nearly all actives have a fitted effect of over 55% in size
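Reporter activity after DNA damage by 5-fluorouridine is monitored. Compound-treated cells incubate 16 hr at 37 °C, then ONE-Glo is added for 30 min before luminescence reading.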
NPC1 prom act = NPC1 promoter activation; Huh7 NPC1 promoter luciferase reporter, 24 h; Potency, µM (highest dose often 9.22 µM), usual class: activators; 320,000 tested, 2.4% active; further: nearly all actives have a fitted effect of over 60% in size
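Stable NPC1-promoter luciferase Huh7 line; cpd (DMSO) 24 h, 37 °C, 5% CO2; Amplite luciferase reagent 10 min RT; luminescence readout. qHTS format.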
Numbers stand for hits; . = inactive; ? = inconclusive; / = no result given; [ ] = another dose, or the depositor's remark. Rows were chosen to be rich in hits. Some 9.2% of all compounds tested hit in one or more screens of this group. The call rests on the fitted dose curve; in most records, active means well fitted curve in the direction sought with a large enough effect; inconclusive means small, poorly fitted or top-dose-only effect, or another doubt; inactive means no such curve, though single readings can be large; an effect the other way counts as inactive or inconclusive.

SMILES | ELG1 genotox | SMN2 splice enh | FLuc modulator | Rab9 promoter act | ELG1 DNA repair | NPC1 prom act
COc1ccc(/C=C/C(=O)NCC2COc3ccccc3O2)c(OC)c1 (stereo unspecified) | . | . | 24µM | . | . | .
CC(C)=CC(=O)Nc1ccc(OCc2ccccc2)cc1 | ? | . | 13µM | ? | ? | ?
O=C(Nc1cccc(NC(=O)c2cccnc2)c1)c1cccnc1 | . | . | . | . | . | .
CC1(C)OC(=O)C(=CNc2cccc(O)c2)C(=O)O1 | . | . | ? | . | . | .
Fc1ccc(-c2csc(-c3cccnc3)n2)cc1F | . | / | ? | ? | ? | ?
CC(OC(=O)c1c2c(nc3ccccc13)/C(=C\c1ccc3c(c1)OCO3)CCC2)C(=O)Nc1ccc(S(N)(=O)=O)cc1 (stereo unspecified) | . | . | ? | . | ? | .
COc1cccc([C@@H]2Oc3ccc(OC)cc3C[C@H]2O)c1 | / | . | / | / | / | /
COc1ccc(CN(C)Cc2cc(=O)oc3cc(C)c(C(C)C)cc23)cc1OC | . | / | . | . | 18.3µM | .
CC1(C)OC(=O)C(=NNc2ccc(Br)cc2)C(=O)O1 | . | . | 19µM | . | ? | .
O=C(N/N=C/c1ccncc1)c1cccc(S(=O)(=O)Nc2ccc(Cl)cc2)c1 | . | / | . | . | . | .
CCc1ccc(CNC(=O)C(=O)NCC2CCCO2)cc1 (stereo unspecified) | . | / | . | . | . | .
CC(C)C[C@H](NC(=O)N1c2ccccc2NC(=O)[C@@H]1C(C)C)C(=O)N1CCC[C@@H]1C(=O)O | . | / | . | . | . | .
O=C(CSc1nnc(Nc2ccccc2F)s1)Nc1cccc(S(=O)(=O)N2CCCCC2)c1 | . | . | 13.5µM | . | . | .
Cc1cccc(C(=O)N2CCc3cc(CNC(=O)c4ccco4)ccc32)c1 | / | / | . | / | / | /
Cc1ccc(NC(=O)C2OCCc3ccccc32)cc1C (stereo unspecified) | ? | / | 15µM | ? | ? | .
CCN(CC)CC(=O)Nc1ccc2c(c1)N(C(=O)CN(CC)CC)c1ccccc1CC2 | . | . | . | . | . | .
CCN(CC)c1ccc(/C=C/c2cc(-c3ccccc3)c3ccccc3n2)cc1 | . | / | ? | . | . | .
COc1ccc(OC)c(Nc2cc(C(=O)NCc3ccccc3)c3ccccc3n2)c1 | / | . | . | / | / | /
CC1CC(C)CN(c2ccc(NS(=O)(=O)c3ccccc3)cc2C(=O)O)C1 (stereo unspecified) | . | / | . | . | . | .
CCOc1ccc(N2CC(c3nc4ccccc4n3CCCOc3ccc(OC)cc3)CC2=O)cc1 (stereo unspecified) | / | . | 23.9µM | / | / | /
C/C(=N\NC(=O)c1ccccn1)C12CC3CC(CC(C3)C1)C2 | . | . | 15µM | ? | ? | .
COc1c(C(=O)Nc2ccc(Cc3ccncc3)cc2)ccc2ccccc12 | . | . | 19µM | . | ? | .
Cc1cc(C)n2nc(CC(=O)NNC(=O)COc3ccccc3)nc2n1 | . | / | . | . | . | .
COc1ccc(C(=O)COC(=O)c2ccc3c(c2)NC(=O)CS3)c(OC)c1 | . | / | . | . | ? | .
CCC1(C)NC(=O)N(CC(=O)Nc2cc(C)on2)C1=O (stereo unspecified) | . | / | / | / | . | /
SMILES | ELG1 genotox | SMN2 splice enh | FLuc modulator | Rab9 promoter act | ELG1 DNA repair | NPC1 prom act
CC(C)(C)OC(=O)C[C@@H]1C/C=C\C[C@H](CC(=O)N(CCO)Cc2ccccc2)C(=O)NC[C@@H](c2ccccc2)OC1=O | . | / | / | / | . | /
COc1ccc(N2C(=O)C3CCCN3C2c2ccc(C)o2)cc1 (stereo unspecified) | . | . | . | . | . | .
Cc1ccc(S(=O)(=O)N2CCN(Cc3cc(=O)n4ccccc4n3)CC2)c(C)c1 | . | / | . | . | 7.3µM | .
CCc1ccc(C(=O)COC(=O)c2cccc(N3C(=O)c4c(C)nc5ccccc5c4C3=O)c2)cc1 | . | . | 1.7µM | . | ? | ?
CCOC(=O)N1CCC(NC(=O)c2cc(C(=O)Nc3cccc(C(F)(F)F)c3)ccc2CO)CC1 | . | . | . | . | 8.2µM | .
Cc1ccc(C2CCN(C(=O)Nc3ccc(C)c(C)c3)C2)cc1 (stereo unspecified) | / | / | 12µM | / | / | /
COc1ccc(-c2cc(C(=O)Nc3ccccc3SC)no2)cc1OC | . | . | . | . | ? | .
COc1ccc(C(=O)Nc2ccc3c(c2)OCCO3)cc1Br | ? | / | 1.5µM | 1.3µM | ? | 1µM

High-throughput results: PubChem BioAssay, National Center for Advancing Translational Sciences (NCATS)
